PubChem BioAssay (NCI)
This is part of a sample that, as a whole, favours compounds with a hit. Of some 83,000 tested, about 20% had one in any assay.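 A percent growth of 40 corresponds to 60% growth inhibition; 0 means no net growth; -100 means all cells died. Active threshold: below 10.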 Values without a mark were called inactive. Activity calls are given as the source filed them.

Key:
Assay in all cases: NCI-60 one-dose screen, 48 h (100 = growth as untreated, 0 = no growth, -100 = all killed)
Settings in all cases: 10 µM unless noted
NCI-H23 lung = tested on: NCI-H23 lung
NCI-H226 lung = tested on: NCI-H226 lung
NCI-H322M lung = tested on: NCI-H322M lung
HOP-62 NSCLC = tested on: HOP-62 NSCLC
NCI-H460 lung = tested on: NCI-H460 lung
HOP-92 NSCLC = tested on: HOP-92 NSCLC
NCI-H522 lung = tested on: NCI-H522 lung
A549/ATCC NSCLC = tested on: A549/ATCC NSCLC
786-0 renal = tested on: 786-0 renal
COLO 205 colon = tested on: COLO 205 colon
DU-145 prostate = tested on: DU-145 prostate
K-562 leukemia = tested on: K-562 leukemia
MALME-3M melanoma = tested on: MALME-3M melanoma
MDA-MB-231 breast = tested on: MDA-MB-231 breast
RXF 393 renal = tested on: RXF 393 renal
SF-268 CNS = tested on: SF-268 CNS
SF-295 CNS = tested on: SF-295 CNS
SF-539 CNS = tested on: SF-539 CNS
UACC-257 melanoma = tested on: UACC-257 melanoma
M14 melanoma = tested on: M14 melanoma

| Structure (SMILES) | growth (NCI-H23 lung) | growth (NCI-H226 lung) | growth (NCI-H322M lung) | growth (HOP-62 NSCLC) | growth (NCI-H460 lung) | growth (HOP-92 NSCLC) | growth (NCI-H522 lung) | growth (A549/ATCC NSCLC) | growth (786-0 renal) | growth (COLO 205 colon) | growth (DU-145 prostate) | growth (K-562 leukemia) | growth (MALME-3M melanoma) | growth (MDA-MB-231 breast) | growth (RXF 393 renal) | growth (SF-268 CNS) | growth (SF-295 CNS) | growth (SF-539 CNS) | growth (UACC-257 melanoma) | growth (M14 melanoma) |
| --- | --- | --- | --- | --- | --- | --- | --- | --- | --- | --- | --- | --- | --- | --- | --- | --- | --- | --- | --- | --- |
| COc1ccc2[nH]c(=O)cc(-n3ncc(C(=O)/C=C/c4cc(OC)c(OC)c(OC)c4)c3C)c2c1 | -45.1% (active) | -21.7% (active) | 5.89% (active) | 0.688% (active) | -30.4% (active) | 44.2% | -81.1% (active) | 8.31% (active) | -15% (active) | -92.5% (active) | -2.23% (active) | 1.01% (active) | -25.7% (active) | 1.48% (active) | -74.8% (active) | 8.19% (active) | 11.3% | -59.8% (active) | -6.58% (active) | -48.3% (active) |
| CN(C)c1ccc(/C=C/c2n(Cc3ccc4ccccc4c3)c3ccccc3[n+]2Cc2ccc3ccccc3c2)cc1 | -91.4% (active) | -65.2% (active) | -90% (active) | -63.3% (active) | -75.9% (active) | -67.2% (active) | -69.1% (active) | -53.4% (active) | -72% (active) | -41.7% (active) | -43.3% (active) | 2.08% (active) | -68% (active) | -80.3% (active) | -74.4% (active) | -59.1% (active) | -98.9% (active) | -95.3% (active) | -74.3% (active) | -69.2% (active) |
| O=C(N/N=C/c1c[nH]c2ccccc12)Nc1ccccc1Cl | 1.51% (active) | 19.8% | 41.7% | 18.4% | 1.98% (active) | 3.23% (active) | -41.8% (active) | 15.2% | -41.4% (active) | -39.7% (active) | 6.12% (active) | 12.2% | 33.3% | 16.5% | -36.1% (active) | 7.97% (active) | -37.1% (active) | -10.7% (active) | 43.8% | 10.9% |
| Cn1cc(-c2cc3nc(-c4c[nH]c5ccccc45)cc(N)n3n2)c2ccccc21 | -56.9% (active) | 5.22% (active) | 19.4% | -68.2% (active) | -75.5% (active) | -29.4% (active) | -65.5% (active) | -81.7% (active) | -90.6% (active) | -88.8% (active) | 11.6% | -7.67% (active) | -92.8% (active) | -93.2% (active) | 82.7% | 77.1% | -61.2% (active) | -97.4% (active) | -88.4% (active) | -60.5% (active) |
| COc1ccc(C(=O)C[n+]2cccc3c4ccccc4ccc32)cc1 | 28.4% | 59.1% | 68.8% | 44.2% | 19.4% | 12.5% | 28.8% | 38.2% | 66.9% | 26.5% | 56.3% | 16.4% | 34.3% | 40.4% | 55.8% | 38% | 29.8% | 53.1% | 15.4% | 38.5% |
| CCOC(=O)/C(F)=C/C1CC1CCc1ccc(OCC)cc1 (stereo not given) | 87.3% | 86.8% | 82.5% | 124% | 59.2% | 91.7% | 97.5% | 50.5% | 105% | 41.8% | 50.5% | 98.3% | 89.9% | 97.4% | 96.2% | 90.5% | 91.1% | 93% | 105% | 105% |
| COc1ccc(-c2cc(-c3cc(C(C)C)c(O)cc3C)nn2-c2ccc(S(N)(=O)=O)cc2)cc1 | 41.5% | 78.6% | 72.3% | 51.5% | 33.8% | 45.4% | 6.99% (active) | 40.4% | 25.5% | 122% | 16.2% | 13.6% | 60.1% | 27.9% | 26.7% | 47.2% | 19.8% | -28% (active) | 60.5% | 42.8% |
| Nc1nn2c(-c3cc4cc(Br)ccc4oc3=O)ccnc2c1N=Nc1ccc(Br)cc1 | -7.78% (active) | -25% (active) | 23.7% | -11.9% (active) | 15% | -5.4% (active) | 24.6% | 39.6% | 13.8% | 35.8% | 36.8% | 32.4% | 52.1% | -43.8% (active) | -31.4% (active) | 26.9% | -37% (active) | -71.4% (active) | 87.8% | 42.4% |
| COc1cc(NC(=O)CSc2nnc(-c3ccc(-c4nc5ccc(Cl)cc5[nH]4)cc3)o2)cc(OC)c1OC | 52.2% | 57.3% | 95.2% | 65.9% | 29% | 91.5% | 35% | 70.5% | 56.7% | 74.2% | 96% | 29.5% | 18.1% | 60.2% | 25.8% | 52.9% | 65% | 24.1% | 67.2% | 33.5% |
| Nc1nc2cc(-c3ccc4ncnc(NCc5ccccc5)c4c3)ccc2o1 | 24.4% | -45.9% (active) | -19.8% (active) | -46.1% (active) | 7.02% (active) | -39.5% (active) | -12.1% (active) | 11.4% | 9.02% (active) | 52.9% | 15.9% | 25.9% | -23.8% (active) | -48.8% (active) | -75.6% (active) | 25% | -42.3% (active) | -86.5% (active) | 68.4% | 22.4% |
| N#Cc1c(-c2ccc(F)cc2)nc(SCc2ccc(F)cc2)nc1N1CCNCC1 | -61.3% (active) | 76.9% | 36.1% | -65.4% (active) | -85.1% (active) | -64.9% (active) | -70.4% (active) | -74.8% (active) | -79.1% (active) | -68.8% (active) | -3.44% (active) | 0.722% (active) | -97.8% (active) | -93.6% (active) | -64.7% (active) | 41.5% | -79.9% (active) | -98.9% (active) | -90.7% (active) | -88.4% (active) |
| CC(C)(C)OC(=O)N1C/C(=C\c2ccc(F)cc2)C(=O)/C(=C/c2ccc(F)cc2)C1 | -77.7% (active) | -43.8% (active) | 29.6% | 14.6% | 1.19% (active) | -30.5% (active) | -89% (active) | 35.3% | -74.8% (active) | -47.2% (active) | 9.97% (active) | 9.9% (active) | -75.5% (active) | -54.4% (active) | -88.1% (active) | -46.1% (active) | -75.1% (active) | -98.3% (active) | -42.1% (active) | -71.5% (active) |
| CN(C)c1nc(NCCNS(=O)(=O)c2ccc(C(=O)/C=C/c3ccc(C(F)(F)F)cc3)cc2)nc(N2CCOCC2)n1 | -64.2% (active) | 60.8% | 72% | 80.1% | 28.8% | 32.3% | 18.5% | 16.6% | -85.1% (active) | 16.1% | 3.39% (active) | -13.6% (active) | 56.5% | -59.1% (active) | -76.6% (active) | 50.5% | 7.03% (active) | -95.4% (active) | 37.9% | -87.5% (active) |
| COc1ccc2[nH]c(O)c(N=Nc3nc(-c4ccc(Cl)cc4)cs3)c2c1 | -33.7% (active) | -54.3% (active) | 12.8% | -26.6% (active) | -31.4% (active) | -38.8% (active) | -26.4% (active) | -60.8% (active) | -86.6% (active) | -76.9% (active) | 4.95% (active) | 12.1% | -63.5% (active) | 17.6% | -90% (active) | -9.32% (active) | -46% (active) | -60.5% (active) | 9.82% (active) | -9.9% (active) |
| CCCn1c(NC(=O)c2cccc(C(N)=O)c2)nc2ccc(CN3CCCCC3)cc21 | 89.8% | 102% | 82% | 105% | 81.9% | 84.4% | 94.1% | 99.8% | 12% | 97.4% | 87.1% | 85.8% | 92.4% | 126% | 46.4% | 107% | 106% | 106% | 121% | -6.41% (active) |
